From PubChem BioAssay (NCATS)
Results filed as inconclusive are left out. A call without a number means that no potency is given here. Active and inactive are the calls of the source. Calls follow the shape of the dose curve; as a rule, active = well fitted cell-killing curve with a large enough effect; inconclusive = small, poorly fitted or top-dose-only effect, or effect the other way; inactive = no such curve, though single readings can be large or run the other way.

Key:
[1] = Quantitative High-Throughput drug screen in 47 multiple myeloma cell lines against the NCATS MIPE library collection: OCIMY1_PLB cell viability assay (AID 1918979); settings: OCI-MY1 myeloma viability, CellTiter-Glo ATP, 48 h; series mostly up to 45.8 µM; also: nearly all actives have a fitted effect of over 35% in size
Outline: (§1)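 Myeloma cells (500/well) treated with MIPE 4.0 compounds for 48 h at 37 °C, 5% CO2. Viability read as ATP via CellTiter-Glo luminescence after 5 min at RT; DMSO-only wells = 100%, media-only = 0% viability.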

[2] = Quantitative High-Throughput drug screen in 47 multiple myeloma cell lines against the NCATS MIPE library collection: MM1S_ATCC cell viability assay (AID 1918980); settings: MM1S myeloma viability, CellTiter-Glo ATP luminescence, 48 h; series mostly up to 45.8 µM; also: nearly all actives have a fitted effect of over 45% in size
Outline: as §1

[3] = Quantitative High-Throughput drug screen in 47 multiple myeloma cell lines against the NCATS MIPE library collection: LP1_DSMZ cell viability assay (AID 1918982); settings: LP1 myeloma viability, CellTiter-Glo ATP luminescence, 48 h; series mostly up to 45.8 µM; also: nearly all actives have a fitted effect of over 35% in size
Outline: as §1

[4] = Quantitative High-Throughput drug screen in 47 multiple myeloma cell lines against the NCATS MIPE library collection: KMS28PE_JCRB cell viability assay (AID 1918983); settings: KMS28PE multiple myeloma viability, CellTiter-Glo ATP, 48 h; series mostly up to 45.8 µM; also: nearly all actives have a fitted effect of over 35% in size
Outline: as §1

[5] = Quantitative High-Throughput drug screen in 47 multiple myeloma cell lines against the NCATS MIPE library collection: KMS34_JCRB cell viability assay (AID 1918985); settings: KMS34 myeloma viability, CellTiter-Glo ATP luminescence, 48 h; series mostly up to 45.8 µM; also: nearly all actives have a fitted effect of over 40% in size
Outline: as §1

[6] = Quantitative High-Throughput drug screen in 47 multiple myeloma cell lines against the NCATS MIPE library collection: OCIMY5_PLB cell viability assay (AID 1918988); settings: OCI-MY5 myeloma viability, ATP luminescence, 48 h; series mostly up to 45.8 µM; also: nearly all actives have a fitted effect of over 65% in size
Outline: as §1

[7] = Quantitative High-Throughput drug screen in 47 multiple myeloma cell lines against the NCATS MIPE library collection: OPM1_PLB cell viability assay (AID 1918989); settings: CellTiter-Glo, 48 h; series mostly up to 45.8 µM; also: nearly all actives have a fitted effect of over 40% in size
Outline: as §1

[8] = Quantitative High-Throughput drug screen in 47 multiple myeloma cell lines against the NCATS MIPE library collection: MM1R_ATCC cell viability assay (AID 1918981); settings: MM1R multiple myeloma cells, CellTiter-Glo viability, 48 h; series mostly up to 45.8 µM; also: nearly all actives have a fitted effect of over 35% in size
Outline: as §1

[9] = Quantitative High-Throughput drug screen in 47 multiple myeloma cell lines against the NCATS MIPE library collection: L363_DSMZ cell viability assay (AID 1918984); settings: L363 myeloma viability, CellTiter-Glo ATP luminescence, 48 h; series mostly up to 45.8 µM; also: nearly all actives have a fitted effect of over 40% in size
Outline: as §1

[10] = Quantitative High-Throughput drug screen in 47 multiple myeloma cell lines against the NCATS MIPE library collection: OCIMY7_PLB cell viability assay (AID 1918987); settings: OCI-MY7 myeloma viability, CellTiter-Glo ATP, 48 h; series mostly up to 45.8 µM; also: nearly all actives have a fitted effect of over 65% in size
Outline: as §1
Potency is read from the fitted curve at half-maximal effect.

Compound	Potency [1]	Potency [2]	Potency [3]	Potency [4]	Potency [5]	Potency [6]	Potency [7]	Potency [8]	Potency [9]	Potency [10]
Clc1cccc(Cl)c1NC1=NCCN1	inactive	18.7 µM (active)	inactive	inactive	inactive	inactive	inactive	–	–	–
Cc1[nH]c(=O)c(C#N)cc1-c1ccncc1	inactive	–	–	inactive	inactive	–	16.6 µM (active)	inactive	inactive	–
NC(=O)C1CCCc2c1[nH]c1ccc(Cl)cc21 (stereo not drawn)	inactive	–	inactive	inactive	–	–	4.69 µM (active)	14.8 µM (active)	–	–
COc1cc(Nc2ncc3c(n2)-c2ccc(Cl)cc2C(c2c(F)cccc2OC)=NC3)ccc1C(=O)O	inactive	–	inactive	–	–	–	–	inactive	–	–
CCN(c1ccccc1)c1cc(NC)[n+](C)c(C)n1	inactive	–	inactive	inactive	26.4 µM (active)	20.9 µM (active)	inactive	16.6 µM (active)	–	–
N#CC[C@H](C1CCCC1)n1cc(-c2ncnc3[nH]ccc23)cn1	inactive	4.18 µM (active)	–	–	–	20.9 µM (active)	6.62 µM (active)	–	–	18.7 µM (active)
Cc1ccc(-n2nc(C(C)(C)C)cc2NC(=O)Nc2ccc(OCCN3CCOCC3)c3ccccc23)cc1	inactive	4.18 µM (active)	inactive	–	–	20.9 µM (active)	26.4 µM (active)	–	–	2.96 µM (active)
CCC(C)(C)C(=O)O[C@H]1C[C@@H](C)C=C2C=C[C@H](C)[C@H](CC[C@@H]3C[C@@H](O)CC(=O)O3)[C@H]21	inactive	16.6 µM (active)	–	–	–	18.7 µM (active)	8.33 µM (active)	–	13.2 µM (active)	–
NC(=O)c1cnccn1	inactive	–	inactive	inactive	–	–	–	inactive	inactive	–
CC(C)NCC(O)COc1ccc(COCCOC(C)C)cc1 (stereo not drawn)	inactive	inactive	inactive	–	inactive	–	–	–	–	–
C[C@]12CC[C@H](O)CC1=CC[C@@H]1[C@H]2CC[C@]2(C)C(c3cccnc3)=CC[C@H]12	inactive	–	inactive	inactive	inactive	inactive	–	inactive	–	–
CCCCNc1cc(C(=O)O)cc(S(N)(=O)=O)c1Oc1ccccc1	inactive	–	inactive	inactive	inactive	–	inactive	inactive	inactive	–
Nc1nccc(-c2ccc3noc(-c4ccc(Cl)cc4)c3c2)n1	inactive	16.6 µM (active)	–	inactive	–	18.7 µM (active)	inactive	–	–	20.9 µM (active)
O=C(NOC[C@H](O)CO)c1ccc(F)c(F)c1Nc1ccc(I)cc1F	inactive	16.6 µM (active)	inactive	2.96 µM (active)	–	inactive	1.48 µM (active)	–	–	0.0148 µM (active)
CCN(CC)CCCC(C)Nc1ccnc2cc(Cl)ccc12 (stereo not drawn)	inactive	–	inactive	inactive	inactive	–	–	inactive	–	–
CCOc1ccn(-c2ccc(F)cc2)c(=O)c1C(=O)Nc1ccc(Oc2ccnc(N)c2Cl)c(F)c1	inactive	16.6 µM (active)	–	–	–	8.33 µM (active)	–	–	–	–
COCCNCCCn1c(C(=O)CF)c(-c2ccc(C)cc2)c2c(N)ncnc21	inactive	–	7.43 µM (active)	inactive	16.6 µM (active)	–	–	2.64 µM (active)	–	–
CCOc1ccc(Cc2cc([C@@H]3O[C@H](CO)[C@@H](O)[C@H](O)[C@@H]3O)ccc2Cl)cc1	inactive	–	inactive	inactive	inactive	inactive	14.8 µM (active)	inactive	–	3.72 µM (active)
C#Cc1cccc(Nc2ncnc3cc(OCCOC)c(OCCOC)cc23)c1	inactive	9.35 µM (active)	–	–	11.8 µM (active)	5.9 µM (active)	–	–	–	0.833 µM (active)
Cc1c(C)c2c(c(C)c1O)CCC(C)(COc1ccc(CC3SC(=O)NC3=O)cc1)O2 (stereo not drawn)	inactive	–	inactive	inactive	–	–	inactive	inactive	–	–
Cn1c(=O)c(F)c(Nc2ccc(I)cc2F)c2c(=O)n(C[C@@H](O)CO)cnc21	inactive	–	inactive	inactive	inactive	–	–	inactive	–	–
Cc1ccc(N(CC2=NCCN2)c2cccc(O)c2)cc1	inactive	20.9 µM (active)	–	5.26 µM (active)	–	23.5 µM (active)	23.5 µM (active)	–	–	–
CCc1ccc(CCOc2ccc(CC3SC(=O)NC3=O)cc2)nc1 (stereo not drawn)	inactive	–	–	inactive	inactive	–	inactive	inactive	–	–
c1ccc([C@H]2CN3CCSC3=N2)cc1	inactive	–	inactive	inactive	inactive	inactive	–	inactive	–	–
O=C(Nc1ccc(F)c(C(F)(F)F)c1)Nc1nnc(-c2ccncc2)s1	inactive	–	3.72 µM (active)	–	–	2.35 µM (active)	13.2 µM (active)	11.8 µM (active)	–	inactive

Compound	Potency [1]	Potency [2]	Potency [3]	Potency [4]	Potency [5]	Potency [6]	Potency [7]	Potency [8]	Potency [9]	Potency [10]
CCCS(=O)(=O)Nc1ccc(F)c(C(=O)c2c[nH]c3ncc(Cl)cc23)c1F	inactive	inactive	inactive	–	inactive	14.8 µM (active)	18.7 µM (active)	–	–	1.32 µM (active)
COc1nc(-c2ccc3c(c2)OCO3)n(-c2ccc(NC(=O)CSc3ccccc3)cc2)n1	inactive	–	inactive	14.8 µM (active)	inactive	–	–	inactive	–	–
CC(C)(Sc1ccc(CCN(CCCCC2CCCCC2)C(=O)NC2CCCCC2)cc1)C(=O)O	–	4.18 µM (active)	16.6 µM (active)	8.33 µM (active)	–	–	inactive	23.5 µM (active)	–	14.8 µM (active)
CC(C)(N)C(=O)N[C@H](COCc1ccccc1)C(=O)N1CCC2(CC1)CN(S(C)(=O)=O)c1ccccc12	–	23.5 µM (active)	16.6 µM (active)	18.7 µM (active)	14.8 µM (active)	16.6 µM (active)	–	18.7 µM (active)	–	–
NCCCC(N)(C(=O)O)C(F)F (stereo not drawn)	–	0.105 µM (active)	1.48 µM (active)	inactive	–	0.332 µM (active)	–	inactive	5.9 µM (active)	–
Cn1cnc([N+](=O)[O-])c1Sc1ncnc2nc[nH]c12	inactive	–	–	inactive	–	–	4.69 µM (active)	–	–	11.8 µM (active)
Nc1ccc(S(=O)(=O)Nc2ccnn2-c2ccccc2)cc1	–	inactive	inactive	inactive	inactive	–	–	inactive	inactive	–
Cc1ccccc1C(OCCN(C)C)c1ccccc1 (stereo not drawn)	–	inactive	inactive	–	–	–	inactive	inactive	inactive	–
COc1ccc(-c2ccc3c(N4CCOC[C@H]4C)nc(N4CCOC[C@H]4C)nc3n2)cc1CO	–	0.0526 µM (active)	–	0.0235 µM (active)	0.0209 µM (active)	0.332 µM (active)	0.0148 µM (active)	0.0743 µM (active)	–	0.209 µM (active)
Cc1csc(NC(=O)c2sc3nc4c(c(C(F)(F)F)c3c2N)CCC4)n1	–	13.2 µM (active)	20.9 µM (active)	–	–	20.9 µM (active)	–	inactive	–	2.35 µM (active)
CNC(=O)c1ccc(N2C(=S)N(c3ccc(C#N)c(C(F)(F)F)c3)C(=O)C2(C)C)cc1F	–	18.7 µM (active)	inactive	inactive	inactive	inactive	inactive	inactive	–	–
CC(C)(C)NCC(O)c1ccc(O)c(CO)c1 (stereo not drawn)	–	0.059 µM (active)	inactive	–	–	0.0148 µM (active)	inactive	0.0264 µM (active)	–	–
CC1(C)SCCN(S(=O)(=O)c2ccc(OCC#CCO)cc2)[C@@H]1C(=O)NO	inactive	–	16.6 µM (active)	–	–	5.26 µM (active)	inactive	–	–	5.26 µM (active)
OCCn1cc(-c2cnc3nnn(Cc4ccc5ncccc5c4)c3n2)cn1	–	9.35 µM (active)	inactive	inactive	–	9.35 µM (active)	inactive	18.7 µM (active)	inactive	inactive
O=C1CCCC2=C1C(c1[nH]ncc1Cl)N=C(Nc1nc3ccccc3o1)N2 (stereo not drawn)	inactive	–	–	inactive	–	23.5 µM (active)	10.5 µM (active)	inactive	–	8.33 µM (active)
Cc1oncc1C(=O)Nc1ccc(C(F)(F)F)cc1	–	14.8 µM (active)	10.5 µM (active)	–	–	–	–	inactive	–	inactive
COc1ccc(-c2ccc3c(N4CCOCC4)nc(N4C[C@@H](C)O[C@@H](C)C4)nc3n2)cc1CO	–	0.469 µM (active)	0.059 µM (active)	0.187 µM (active)	0.469 µM (active)	1.48 µM (active)	0.935 µM (active)	0.833 µM (active)	0.235 µM (active)	–
CC(=O)NC(C)c1ccc(Oc2ccc(OC(C)C)cc2)cc1 (stereo not drawn)	14.8 µM (active)	–	–	18.7 µM (active)	–	16.6 µM (active)	1.48 µM (active)	–	–	2.35 µM (active)
Nc1cccc(S(=O)(=O)N2CCCN(S(=O)(=O)c3ccc4c(c3)OCCO4)CC2)c1	–	14.8 µM (active)	16.6 µM (active)	–	inactive	–	inactive	11.8 µM (active)	–	–
COc1ccc(-c2oc3cc(OC)ccc3c2C(=O)c2ccc(C#N)cc2)cc1	–	10.5 µM (active)	–	inactive	inactive	inactive	inactive	inactive	–	14.8 µM (active)
CC(C)C[C@H](NC(=O)[C@@H](O)[C@H](N)Cc1ccccc1)C(=O)O	–	18.7 µM (active)	20.9 µM (active)	20.9 µM (active)	–	26.4 µM (active)	16.6 µM (active)	20.9 µM (active)	–	20.9 µM (active)
O=C(Nc1cccnc1)N1CCC(Cc2cccc(Oc3ccc(C(F)(F)F)cn3)c2)CC1	–	14.8 µM (active)	–	16.6 µM (active)	–	18.7 µM (active)	18.7 µM (active)	13.2 µM (active)	4.69 µM (active)	–
Cc1c(CN2CCN(C(=O)C(C)C)CC2)sc2c(N3CCOCC3)nc(-c3cnc(N)nc3)nc12	–	0.132 µM (active)	–	0.0662 µM (active)	0.0296 µM (active)	0.0743 µM (active)	0.118 µM (active)	0.0469 µM (active)	0.0209 µM (active)	1.66 µM (active)
N#Cc1ccc(C(c2ccc(C#N)cc2)n2cncn2)cc1	3.72 µM (active)	–	–	6.62 µM (active)	–	–	16.6 µM (active)	–	–	–
